# Source: PubChem
# This is one part of a sample in which hits are shown more often than they occur.
# CHX counter – counter-screen for Shiga toxin inhibitors: cycloheximide protein synthesis inhibition | cell reporter, cycloheximide protein synthesis inhibition counterscreen | max response, % | hit rate 12% among 300,000 | AID 2314; in the data active means max response mostly above about 13%, no sharp cut-off; inactive means mostly below about 14%; further: read at 38.3 µM for the half of the compounds with a filed dose; 0% is about no effect
# NS1 function inh – influenza NS1 inhibition; Potency, µM (titrated, usually from 46.1 µM), for the others: top-dose activity, positive = more growth; hit rate 0.4% among 270,000; AID 2326; further: potency means the concentration at half of the fitted maximal effect; actives are rising curves; nearly all actives have a fitted effect of over 50% in size
#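 Recovery from NS1-induced slow growth read by OD600 in budding yeast switched to galactose assay medium (pH 6.0, -URA) at 1:100 dilution. Compound 23 nl per well; the matching strain lacking NS1 serves as control.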
# LmPK inhibitor – blocks Leishmania mexicana pyruvate kinase activity | Q27686 | purified LmPK, Kinase-Glo ATP luminescence, 1 h | Potency, µM (doses to about 57.5 µM), inactives show at the highest dose activity change, negative = inhibition, actives largely listed as inhibitors | hit rate 0.37% among 290,000; active means well fitted curve in the direction sought with a large enough effect; inconclusive means small, poorly fitted or top-dose-only effect, or another doubt; inactive means no such curve, though single readings can be large; an effect the other way counts as inactive or inconclusive; further: potency means the concentration at half of the fitted maximal effect; on the % scale 0 is the no-effect control and ±100 the full control effect
# Target sequence (Q27686 whole entry, looked up): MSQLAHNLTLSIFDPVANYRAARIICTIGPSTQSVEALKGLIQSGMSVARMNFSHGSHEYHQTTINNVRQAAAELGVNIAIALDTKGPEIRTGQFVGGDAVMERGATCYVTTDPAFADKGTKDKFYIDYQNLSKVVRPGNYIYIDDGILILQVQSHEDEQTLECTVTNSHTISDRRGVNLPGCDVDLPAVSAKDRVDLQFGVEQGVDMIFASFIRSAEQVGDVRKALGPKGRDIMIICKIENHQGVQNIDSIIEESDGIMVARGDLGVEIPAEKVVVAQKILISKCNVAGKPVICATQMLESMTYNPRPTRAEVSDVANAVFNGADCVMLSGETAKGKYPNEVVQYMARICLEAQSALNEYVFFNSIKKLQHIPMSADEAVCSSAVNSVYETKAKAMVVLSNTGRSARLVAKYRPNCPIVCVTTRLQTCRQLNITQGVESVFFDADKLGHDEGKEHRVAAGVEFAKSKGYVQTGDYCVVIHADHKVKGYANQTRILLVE
#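 In 50 mM imidazole pH 7.2 with 7 mM MgCl2, LmPK (0.1 nM) turned over PEP (0.5 mM) and ADP (0.1 mM) for 1 h at room temperature. Luciferase read-out of ATP.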
# Tb PYK inh – blocks Trypanosoma brucei pyruvate kinase. AID 624173. TbPYK enzyme, Kinase-Glo Plus ATP luminescence, 45 min. hit rate 0.12% among 410,000. Potency, µM (top dose mostly 76.8 µM), without a hit: at the highest dose activity, negative = inhibition, actives largely listed as inhibitors; active means well fitted curve in the direction sought with a large enough effect; inconclusive means small, poorly fitted or top-dose-only effect, or another doubt; inactive means no such curve, though single readings can be large; an effect the other way counts as inactive or inconclusive; further: potency means the concentration at half of the fitted maximal effect; on the % scale 0 is the no-effect control and ±100 the full control effect; nearly all actives have a fitted effect of over 50% in size
#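 Luminescence from Kinase-Glo Plus, added after a 45-minute room-temperature reaction, served as the end-point read-out. The enzyme and substrate were preincubated with compound before ADP (130 uM final) initiated turnover. Concentration-effect curves came from normalized qHTS data.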
# Shiga inhibitor – Shiga toxin inhibition. Vero cells, Shiga toxin protein synthesis inhibition reporter. inhibition, % at 38.7 µM. hit rate 9.2% among 290,000; in the data active means inhibition mostly above about 28%, no sharp cut-off; inactive means mostly below about 43%; further: 0% is about no effect
# SARS PLpro yeast – SARS-CoV PLP inhibition in yeast; Potency, µM (highest dose often 32.9 µM), without a hit: top-dose activity, positive = growth rescue, usual class: activators; AID 485353; hit rate 0.19% among 330,000; S. cerevisiae expressing SARS-CoV PLpro, growth rescue; further: potency means the concentration at half of the fitted maximal effect; 0% is about no effect; nearly all actives have a fitted effect of over 55% in size
# Starred values were filed as active, the others as inactive; ? = inconclusive; . = no result given; [ ] = dose if it differs, or a comment. Unless noted, the call rests on the fitted dose curve.
SMILES,CHX counter,NS1 function inh,LmPK inhibitor,Tb PYK inh,Shiga inhibitor,SARS PLpro yeast
CCOC(=O)CNC(=O)N1CCCC(CCC(=O)NCc2ccc(F)c(F)c2)C1 (centres undefined),-1.5,7.9%,3.7%,0.2%,15.1,0.3%
CCOc1ccc(/C=C/C(=O)c2ccccc2)cc1,31.0*,-36.3%,15.8µM*,-6.3%,43.4,-6.4%
O=C(Nc1ccc(OC(F)F)cc1)c1ncc(Cl)c(Cl)c1Cl,14.0,.,3.9%,4.0%,10.2,-0.7%
CC(=O)NC(=S)Nc1ccc(-c2nc3ccc(C)cc3s2)cc1,27.4*,-3.0%,-6.6%,1.4%,79.7*,2.3%
O=C(Nc1ccc2c(c1)OCO2)N1CCN(c2cccc(C(F)(F)F)c2)CC1,11.6*,-30.6%,1.1%,-2.3%,26.7*,-4.2%
C[N+](C)(C)c1ccc([C@H](N)C(=O)O)cc1,.,-10.4%,.,.,.,.
O=C(NC12CC3CC(CC(C3)C1)C2)N1CCC(O)CC1,-1.0,2.9%,0.5%,-1.3%,-8.5,2.9%
CCCCOC(=O)c1ccc(NC(=O)C2CCCO2)cc1 (centres undefined),35.5*,0.0%,0.4%,0.4%,66.6*,-5.5%
Cc1cccc(C)c1NC(=O)CNC(=O)CCNC(=O)c1ccco1,.,.,.,-8.6%,.,-0.7%
COc1cccc(C(=O)O/N=C(\N)c2ccccn2)c1,-9.2,-31.8%,14.1µM*,?,-14.6,-14.8%
CC(C)NC(=O)CSc1ccccc1C(=O)N1CCN(S(=O)(=O)Cc2ccccc2)CC1,.,.,.,2.4%,.,-17.2%
CCOC(=O)[C@@](C)(N)Cc1ccc(O)c(O)c1,.,.,.,2.6%,.,.
Cc1nn(C)c(=O)n1-c1ccc(Oc2ccccc2)cc1,10.6*,-0.9%,-4.4%,2.7%,-6.7,7.9%
C=CCOC(=O)/C(=C\c1cccc2ccccc12)NC(=O)c1ccccc1,36.0*,-26.0%,0.8%,1.4%,22.0,-3.3%
Cc1ccc(Nc2ncnc(N)n2)cc1C,25.8*,3.3%,-1.1%,-13.6%,50.0*,-0.3%
O=C(Cn1cnc2c(oc3ccccc32)c1=O)c1ccccc1,54.5*,-61.9%,-1.7%,-2.1%,52.7*,-15.5%
O=C(O)c1ccc2c(c1)ncn2C1CCCC1,47.8*,.,6.0%[11.5 µM],-4.6%,113.6*,4.8%
CC(C)(C)C(=O)O/N=C(\N)c1ccc(Br)cc1,1.3,-4.3%,-9.7%,-4.5%,17.8,-1.3%
Cc1ccc(/C=C/C(=O)NCCCc2ccccc2)cc1,19.5*,-1.8%,2.2%,-8.1%,13.7,0.3%
CCCCN=C1NN=C(c2cc3ccccc3o2)CS1,41.1*,-17.6%,-3.0%,-10.4%,53.5*,8.6%
Cc1ccc(NC(=O)c2ccc3snnc3c2)cc1,18.1*,3.0%,-3.9%,-2.9%,29.1,-1.7%
CCOc1ccc(C(C(=O)NC2CCCC2)N(C(=O)c2snc(C(N)=O)c2N)c2cccc(O)c2)cc1 (centres undefined),7.6,-2.4%,3.1%,2.1%,28.0,1.0%
OC[C@H]1O[C@@H](c2nc(-c3cccc4ccccc34)no2)[C@H](O)[C@@H]1O,.,.,.,-2.4%,.,.
Oc1ccc(/C=N/Nc2ccccc2)cc1,1.0,-3.7%,2.1%,-8.2%,24.1,-0.7%
Fc1ccc(NC(=S)N2CCN(c3cccc(C(F)(F)F)c3)CC2)cc1,-4.0,1.5%,2.5%,-14.6%,-8.7,-31.8%
SMILES,CHX counter,NS1 function inh,LmPK inhibitor,Tb PYK inh,Shiga inhibitor,SARS PLpro yeast
CSc1ccccc1NC(=O)Nc1cccc(Cl)c1C,20.7,.,-5.0%,1.5%,16.6,0.5%
O=C(NCC1CCCN1S(=O)(=O)c1cccs1)c1ccc(Cl)cc1 (centres undefined),.,.,.,-4.5%,.,-1.7%
CCN1CCCC1CNC(=O)CCc1nnc(CCC2CCCCC2)o1 (centres undefined),-0.6,0.0%,1.0%,-4.0%,4.0,-0.6%
O=C(NC1CCCC1)c1ccc2nc[nH]c2c1,-1.0,-5.0%,-5.4%,-1.0%,15.9,-0.6%
CCn1cnc2cc(NCc3ccc(Br)cc3)ccc21,39.7*,-10.0%,-0.9%,-17.6%,67.1*,-1.8%
CC(C)(C)C(=O)O/N=C(\N)c1ccc(-c2csnn2)cc1,44.6*,0.3%,1.7%,-2.3%,78.3*,-1.1%
C[C@@H]1O[C@H](OC2[C@@H](O)[C@H](O)C(O)[C@H](O)[C@H]2O)[C@@H](N)C[C@@H]1N=C(N)C(=O)O (some centres undefined),.,-3.2%,.,.,.,.
Cc1ccccc1-c1nnc(Cc2ccccc2)o1,40.8*,-14.2%,-7.5%,0.0%,138.2*,-1.1%
